{"source": "the supplement of paper PMC11732987", "about": "“Enantioselective OTUD7B fragment discovery through chemoproteomics screening and high-throughput optimisation” (Communications Chemistry, 2025)", "experiment_in_all_cases": "log2 ratio of Biotin-Ahx-Ub-VS probe labelling (fragment/DMSO); higher = less target engagement (more negative = stronger competition), active = hit call of the paper (q ≤ 0.05, log2 ratio ≤ -1)", "details_in_all_cases": "compound concentration: 200 uM; treatment time: 3 h", "key": {"[1]": {"molecular_target": "T1, ALG13 (UniProt Q9NP73)", "T1 sequence (whole entry)": "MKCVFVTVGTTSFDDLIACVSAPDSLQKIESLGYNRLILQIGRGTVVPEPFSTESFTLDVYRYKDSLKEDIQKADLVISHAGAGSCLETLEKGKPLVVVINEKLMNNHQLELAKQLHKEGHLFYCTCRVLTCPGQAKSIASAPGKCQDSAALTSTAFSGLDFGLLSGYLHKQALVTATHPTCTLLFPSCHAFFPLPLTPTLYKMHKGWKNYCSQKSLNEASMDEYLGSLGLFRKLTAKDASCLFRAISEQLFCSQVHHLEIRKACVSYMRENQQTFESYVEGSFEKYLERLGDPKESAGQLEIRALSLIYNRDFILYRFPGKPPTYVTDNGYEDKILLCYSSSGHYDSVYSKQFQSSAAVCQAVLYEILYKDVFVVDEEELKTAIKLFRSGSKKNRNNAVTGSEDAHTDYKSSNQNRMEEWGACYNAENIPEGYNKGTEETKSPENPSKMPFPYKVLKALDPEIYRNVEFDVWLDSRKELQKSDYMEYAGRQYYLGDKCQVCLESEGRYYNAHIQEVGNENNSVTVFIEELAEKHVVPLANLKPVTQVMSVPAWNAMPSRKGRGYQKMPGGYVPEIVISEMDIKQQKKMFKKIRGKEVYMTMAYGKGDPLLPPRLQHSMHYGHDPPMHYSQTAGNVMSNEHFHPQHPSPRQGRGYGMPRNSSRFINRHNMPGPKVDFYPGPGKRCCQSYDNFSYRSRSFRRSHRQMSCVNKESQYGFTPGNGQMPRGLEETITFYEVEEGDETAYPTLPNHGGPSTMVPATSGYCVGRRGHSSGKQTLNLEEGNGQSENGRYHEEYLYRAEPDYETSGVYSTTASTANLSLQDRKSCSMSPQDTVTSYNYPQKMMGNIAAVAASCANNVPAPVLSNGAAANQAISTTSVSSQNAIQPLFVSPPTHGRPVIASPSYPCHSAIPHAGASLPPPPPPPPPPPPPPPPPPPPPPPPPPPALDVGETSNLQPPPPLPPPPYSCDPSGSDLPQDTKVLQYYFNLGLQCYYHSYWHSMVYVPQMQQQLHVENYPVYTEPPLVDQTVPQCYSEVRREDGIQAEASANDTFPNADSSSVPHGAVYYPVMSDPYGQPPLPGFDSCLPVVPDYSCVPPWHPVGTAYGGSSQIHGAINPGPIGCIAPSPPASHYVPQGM", "summary_of_the_method": "(§1)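 HEK293T lysate (495 µg per sample, in Tris/CHAPS/IGEPAL buffer with protease inhibitors) was treated in triplicate with fragment at 200 µM or with DMSO for 3 h. It was then treated with Biotin-Ahx-Ub-VS (0.5 µM final) for 1 h. Labelled DUBs were NeutrAvidin-enriched, digested with LysC and trypsin, and run by diaPASEF LC-MS/MS. Spectronaut label-free quantities were global-median-normalised. Values are average log2 ratios fragment/DMSO by unpaired t-test, using proteins with ≥2 unique peptides.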"}, "[2]": {"molecular_target": "ATXN3 (UniProt P54252)", "sequence (P54252 whole entry)": "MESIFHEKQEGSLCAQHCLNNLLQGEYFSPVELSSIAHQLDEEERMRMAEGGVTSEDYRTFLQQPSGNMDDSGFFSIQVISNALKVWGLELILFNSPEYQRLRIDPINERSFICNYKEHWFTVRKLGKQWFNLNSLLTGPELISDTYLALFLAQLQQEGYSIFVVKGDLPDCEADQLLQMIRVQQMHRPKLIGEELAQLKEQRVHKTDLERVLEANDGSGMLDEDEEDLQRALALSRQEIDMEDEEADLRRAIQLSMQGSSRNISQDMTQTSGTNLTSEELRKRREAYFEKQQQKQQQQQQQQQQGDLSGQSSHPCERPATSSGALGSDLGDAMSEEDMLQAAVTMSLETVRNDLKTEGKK", "summary_of_the_method": "as §1"}, "[3]": {"molecular_target": "T2, BAP1 (UniProt Q92560)", "T2 sequence (whole entry)": "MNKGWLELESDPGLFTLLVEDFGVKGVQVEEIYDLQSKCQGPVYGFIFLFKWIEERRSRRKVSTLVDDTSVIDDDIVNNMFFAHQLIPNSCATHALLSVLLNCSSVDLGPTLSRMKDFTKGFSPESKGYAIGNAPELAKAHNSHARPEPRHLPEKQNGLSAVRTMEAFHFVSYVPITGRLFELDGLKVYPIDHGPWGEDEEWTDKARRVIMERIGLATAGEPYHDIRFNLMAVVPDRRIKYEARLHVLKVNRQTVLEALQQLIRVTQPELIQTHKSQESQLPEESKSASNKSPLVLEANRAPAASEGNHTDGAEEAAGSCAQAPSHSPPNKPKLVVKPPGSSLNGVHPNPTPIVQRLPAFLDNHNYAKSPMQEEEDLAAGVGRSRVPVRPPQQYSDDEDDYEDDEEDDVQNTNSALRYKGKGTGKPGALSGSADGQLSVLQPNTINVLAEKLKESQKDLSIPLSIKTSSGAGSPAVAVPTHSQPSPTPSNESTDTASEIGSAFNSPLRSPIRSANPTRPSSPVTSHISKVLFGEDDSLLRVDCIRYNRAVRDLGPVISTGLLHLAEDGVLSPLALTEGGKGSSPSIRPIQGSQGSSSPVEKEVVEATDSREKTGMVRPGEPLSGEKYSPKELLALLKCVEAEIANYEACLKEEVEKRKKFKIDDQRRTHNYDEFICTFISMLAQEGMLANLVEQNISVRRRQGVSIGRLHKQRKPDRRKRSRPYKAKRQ", "summary_of_the_method": "as §1"}, "[4]": {"molecular_target": "EIF3F (UniProt O00303)", "sequence (O00303 whole entry)": "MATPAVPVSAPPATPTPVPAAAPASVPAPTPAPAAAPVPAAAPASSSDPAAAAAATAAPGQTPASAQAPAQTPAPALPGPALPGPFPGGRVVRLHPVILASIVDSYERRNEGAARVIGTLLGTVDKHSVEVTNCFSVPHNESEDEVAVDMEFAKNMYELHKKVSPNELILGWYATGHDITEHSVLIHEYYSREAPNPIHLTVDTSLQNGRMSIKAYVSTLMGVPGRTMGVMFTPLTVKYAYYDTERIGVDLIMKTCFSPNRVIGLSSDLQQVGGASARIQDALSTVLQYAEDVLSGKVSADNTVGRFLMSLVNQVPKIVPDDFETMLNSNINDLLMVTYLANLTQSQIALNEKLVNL", "summary_of_the_method": "as §1"}, "[5]": {"molecular_target": "EIF3H (UniProt O15372)", "sequence (O15372 whole entry)": "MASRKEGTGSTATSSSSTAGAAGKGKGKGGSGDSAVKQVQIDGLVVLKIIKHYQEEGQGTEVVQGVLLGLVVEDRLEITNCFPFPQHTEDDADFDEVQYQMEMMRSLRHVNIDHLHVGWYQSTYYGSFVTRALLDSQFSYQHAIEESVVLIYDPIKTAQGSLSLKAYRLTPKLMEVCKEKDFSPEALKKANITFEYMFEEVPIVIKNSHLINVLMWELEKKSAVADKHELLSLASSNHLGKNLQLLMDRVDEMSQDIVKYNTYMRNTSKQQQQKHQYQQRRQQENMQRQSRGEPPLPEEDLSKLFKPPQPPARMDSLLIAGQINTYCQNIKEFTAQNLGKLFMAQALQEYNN", "summary_of_the_method": "as §1"}, "[6]": {"molecular_target": "T3, FAM105A (UniProt Q9NUU6)", "T3 sequence (whole entry)": "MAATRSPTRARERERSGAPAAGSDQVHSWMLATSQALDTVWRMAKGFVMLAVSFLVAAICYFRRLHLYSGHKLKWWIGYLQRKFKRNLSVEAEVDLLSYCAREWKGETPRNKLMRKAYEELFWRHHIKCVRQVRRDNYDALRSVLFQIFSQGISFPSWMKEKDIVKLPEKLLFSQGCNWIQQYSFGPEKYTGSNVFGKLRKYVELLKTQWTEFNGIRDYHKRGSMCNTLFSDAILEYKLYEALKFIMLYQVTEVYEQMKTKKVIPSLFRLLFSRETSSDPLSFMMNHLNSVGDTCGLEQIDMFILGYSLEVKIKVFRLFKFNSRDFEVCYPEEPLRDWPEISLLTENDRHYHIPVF", "summary_of_the_method": "as §1"}, "[7]": {"molecular_target": "OTUB1 (UniProt Q96FW1)", "sequence (Q96FW1 whole entry)": "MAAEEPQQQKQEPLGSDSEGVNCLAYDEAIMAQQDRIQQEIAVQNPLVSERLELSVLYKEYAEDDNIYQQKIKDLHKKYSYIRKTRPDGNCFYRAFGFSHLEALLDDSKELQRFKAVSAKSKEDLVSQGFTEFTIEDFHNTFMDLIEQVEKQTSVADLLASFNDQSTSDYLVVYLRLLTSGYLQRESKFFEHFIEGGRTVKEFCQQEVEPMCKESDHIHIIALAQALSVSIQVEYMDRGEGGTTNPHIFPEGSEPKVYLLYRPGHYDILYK", "summary_of_the_method": "as §1"}, "[8]": {"molecular_target": "T4, OTUD4 (UniProt Q01804)", "T4 sequence (whole entry)": "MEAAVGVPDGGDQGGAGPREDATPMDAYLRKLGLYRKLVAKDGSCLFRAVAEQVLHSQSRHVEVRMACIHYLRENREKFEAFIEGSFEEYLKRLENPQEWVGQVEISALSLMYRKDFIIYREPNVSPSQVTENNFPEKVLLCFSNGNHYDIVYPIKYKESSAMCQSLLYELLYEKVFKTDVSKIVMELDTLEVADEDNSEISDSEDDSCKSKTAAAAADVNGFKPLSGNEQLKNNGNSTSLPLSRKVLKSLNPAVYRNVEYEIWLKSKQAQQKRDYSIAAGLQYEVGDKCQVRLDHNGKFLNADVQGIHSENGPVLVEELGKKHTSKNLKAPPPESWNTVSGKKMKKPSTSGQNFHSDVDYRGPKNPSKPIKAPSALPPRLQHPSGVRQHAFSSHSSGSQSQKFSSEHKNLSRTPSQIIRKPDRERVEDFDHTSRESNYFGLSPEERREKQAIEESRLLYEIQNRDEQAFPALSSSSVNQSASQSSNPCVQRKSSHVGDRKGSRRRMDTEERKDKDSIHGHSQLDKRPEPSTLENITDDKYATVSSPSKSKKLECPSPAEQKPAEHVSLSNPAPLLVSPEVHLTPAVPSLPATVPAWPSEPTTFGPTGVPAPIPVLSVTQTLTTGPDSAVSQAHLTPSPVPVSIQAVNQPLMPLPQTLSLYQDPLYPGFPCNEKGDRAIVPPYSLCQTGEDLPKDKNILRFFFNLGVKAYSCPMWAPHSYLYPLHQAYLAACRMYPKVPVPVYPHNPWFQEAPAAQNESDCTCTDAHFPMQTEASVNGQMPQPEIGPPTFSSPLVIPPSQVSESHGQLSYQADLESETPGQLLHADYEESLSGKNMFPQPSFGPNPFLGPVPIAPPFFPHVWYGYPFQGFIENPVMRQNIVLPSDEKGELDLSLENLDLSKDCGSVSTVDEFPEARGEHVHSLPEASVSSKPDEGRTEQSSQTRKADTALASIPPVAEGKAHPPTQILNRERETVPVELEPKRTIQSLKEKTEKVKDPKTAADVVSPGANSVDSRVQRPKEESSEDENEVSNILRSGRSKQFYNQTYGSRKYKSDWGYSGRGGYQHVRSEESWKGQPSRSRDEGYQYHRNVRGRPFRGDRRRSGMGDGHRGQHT", "summary_of_the_method": "as §1"}, "[9]": {"molecular_target": "T5, OTUD5 (UniProt Q96G74)", "T5 sequence (whole entry)": "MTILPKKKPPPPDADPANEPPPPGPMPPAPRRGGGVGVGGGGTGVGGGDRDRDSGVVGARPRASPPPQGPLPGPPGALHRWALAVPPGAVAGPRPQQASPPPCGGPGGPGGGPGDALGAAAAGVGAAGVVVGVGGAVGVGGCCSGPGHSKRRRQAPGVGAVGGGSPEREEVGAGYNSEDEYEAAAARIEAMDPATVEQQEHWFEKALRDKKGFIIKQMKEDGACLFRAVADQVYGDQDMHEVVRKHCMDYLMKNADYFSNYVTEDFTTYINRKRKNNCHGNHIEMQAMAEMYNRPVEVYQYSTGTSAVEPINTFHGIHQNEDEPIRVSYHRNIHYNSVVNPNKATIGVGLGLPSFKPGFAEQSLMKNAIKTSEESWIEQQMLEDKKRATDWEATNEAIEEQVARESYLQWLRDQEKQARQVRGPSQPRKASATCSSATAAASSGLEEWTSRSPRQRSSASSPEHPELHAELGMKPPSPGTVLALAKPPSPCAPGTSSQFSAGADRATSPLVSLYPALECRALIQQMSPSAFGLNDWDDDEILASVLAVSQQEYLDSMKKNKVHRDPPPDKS", "summary_of_the_method": "as §1"}}, "note": "A number with no mark means an inactive call.", "data": [{"smiles": "CC(NC(=O)CCl)c1csc(-c2ccccc2)n1.Cl", "note": "(centres undefined)", "values": [{"measurement": "log2 ratio of Biotin-Ahx-Ub-VS probe labelling", "setting": "[1]", "value": 0.0117}, {"measurement": "log2 ratio of Biotin-Ahx-Ub-VS probe labelling", "setting": "[2]", "value": -0.556}, {"measurement": "log2 ratio of Biotin-Ahx-Ub-VS probe labelling", "setting": "[3]", "value": "-3.84 (active)"}, {"measurement": "log2 ratio of Biotin-Ahx-Ub-VS probe labelling", "setting": "[4]", "value": -0.0347}, {"measurement": "log2 ratio of Biotin-Ahx-Ub-VS probe labelling", "setting": "[5]", "value": -0.03}, {"measurement": "log2 ratio of Biotin-Ahx-Ub-VS probe labelling", "setting": "[6]", "value": 0.268}, {"measurement": "log2 ratio of Biotin-Ahx-Ub-VS probe labelling", "setting": "[7]", "value": -0.0384}, {"measurement": "log2 ratio of Biotin-Ahx-Ub-VS probe labelling", "setting": "[8]", "value": "-1.31 (active)"}, {"measurement": "log2 ratio of Biotin-Ahx-Ub-VS probe labelling", "setting": "[9]", "value": -0.527}]}]}
